Hits are enriched below; roughly 22% of the tested compounds scored in any of these assays.
CYP2C9 inhib: blockers of cytochrome P450 2C9 activity – biochemical, luminescence, ADME assay, primary screen. CYP2C9 Supersomes, luciferin-H conversion. inhibition, % at 5 µM. P11712. 96,000 tested, 20% active;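 active means blocking of liver enzyme CYP2C9 beyond about 50% at 5 µM, limit read from the data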
Target sequence (P11712 whole entry, looked up): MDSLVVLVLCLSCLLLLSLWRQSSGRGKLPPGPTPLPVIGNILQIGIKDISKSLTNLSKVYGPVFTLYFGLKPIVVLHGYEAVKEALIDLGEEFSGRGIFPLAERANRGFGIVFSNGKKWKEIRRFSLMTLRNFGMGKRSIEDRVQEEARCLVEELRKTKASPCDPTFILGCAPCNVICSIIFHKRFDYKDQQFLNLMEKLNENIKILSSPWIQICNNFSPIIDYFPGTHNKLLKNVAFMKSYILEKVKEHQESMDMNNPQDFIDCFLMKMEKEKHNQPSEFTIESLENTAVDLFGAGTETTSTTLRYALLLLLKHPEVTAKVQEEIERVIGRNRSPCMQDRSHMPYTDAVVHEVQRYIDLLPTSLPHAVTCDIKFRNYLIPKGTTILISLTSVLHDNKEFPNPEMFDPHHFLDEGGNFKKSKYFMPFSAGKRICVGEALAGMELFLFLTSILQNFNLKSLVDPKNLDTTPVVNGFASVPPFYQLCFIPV
CYP2C9 act: human CYP2C9 activators, primary screen, biochemical, luminescence. 96,000 tested, 1.4% active. recombinant CYP2C9, luciferin-H conversion; hits give high values; factor 1 = untreated enzyme, 0 = blocked. activation factor at 5 µM. Cytochrome P450 2C9 (Homo sapiens), P11712;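 active means activation factor of 2 or more for CYP2C9 at a 5 µM dose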;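 further: 0 = sulfaphenazole-blocked wells and 1 = vehicle-only wells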
CYP2C19 inh: blockers of cytochrome P450 2C19 activity – biochemical, luminescence, ADME assay, primary screen; AID 778, 2007; inhibition, % at 5 µM; 96,000 tested, 21% active; CYP2C19 Supersomes, luciferin-H EGE luminescence, 30 min; P33261;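 active means CYP2C19 inhibition above a set limit at 5 µM in the primary screen, cut at about 50% in these data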;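 further: plate controls were negative control wells for no effect and 2.5 mM tranylcypromine positive control for full effect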
E-sel TNF inh: E-selectin induction blockers in HUVEC – imaging, immunofluorescence, high content, primary screen. HUVEC TNFa-induced E-selectin immunofluorescence. inhibition, % at 2 µM. 120,000 tested, 0.71% active. AID 1246, 2008;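 active means inhibition above the batch mean plus 3 SD, and confirmed as a hit on visual image review, cut at about 43% in these data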;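 further: 0% = TNF-stimulated DMSO wells and 100% = unstimulated control wells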
CYP2C19 act: human CYP2C19 activators, primary screen, biochemical, luminescence; Cytochrome P450 2C19 (Homo sapiens), P33261; activation factor at 5 µM; AID 1025, 2008; recombinant CYP2C19, luciferin-H EGE luminescence; hits give high values; 0 = fully inhibited enzyme, 1 = untreated enzyme; 96,000 tested, under 10 active;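 active means activation factor of at least 2 at 5 µM in the primary screen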;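 further: 0 = wells with 2.5 mM tranylcypromine and 1 = vehicle-only wells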
cytoskel mod: modifiers of F-actin cytoskeleton organization, primary screen, imaging, HUVEC, phalloidin staining, high-content imaging | HUVEC TNFa F-actin phalloidin imaging | inhibition, % at 2 µM | 91,000 tested, 0.18% active;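 active means inhibition above the batch mean plus 3 SD and confirmed as a hit by visual image inspection, cut at about 30% in these data, passing the limit was not always enough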
* marks the source's active call; other numbers are inactive results; · = no result shown.

SMILES | CYP2C9 inhib | CYP2C9 act | CYP2C19 inh | E-sel TNF inh | CYP2C19 act | cytoskel mod
COc1ccc(C2CC(=O)C3=C(C2)NC(C)=C(C#N)C3c2ccc(N(C)C)cc2)cc1 (stereo not drawn) | 87* | 0.1 | 64* | -47 | 0.4 | ·
Cc1onc(-c2ccccc2)c1C(=O)Nc1cccc2nsnc12 | 10 | 0.9 | 39 | -13 | 0.6 | -18
CCN1CCN(CCCNC(=O)c2csc3c2CCCCC3)CC1 | -14 | 1.1 | 14 | · | 0.9 | -23
CN(CC(O)COCc1cccs1)C1CCCCC1 (stereo not drawn) | 20 | 0.8 | -4 | 15 | 1 | 29
COc1ccc(CNC(=O)C2CCCN2S(=O)(=O)c2ccc(F)cc2)cc1 (stereo not drawn) | · | · | · | -15 | · | ·
Cc1ccccc1NC(=O)Cc1cn(C)c2ccccc12 | -196 | 3* | 45 | -1 | 0.6 | -20
COc1cc2c(cc1NC(=O)CSc1nnc(Cc3cccs3)n1C)oc1ccccc12 | 57* | 0.4 | 15 | -30 | 0.8 | -12
O=C1CCSc2ccc(Cl)cc2N1Cc1ccccc1 | 23 | 0.8 | 66* | -26 | 0.3 | 32
Cc1ccc(CNC(=O)CCSCCC(=O)NCc2ccc(C)cc2)cc1 | 70* | 0.3 | 9 | -9 | 0.9 | 0
Brc1cccc(-c2nnc(SCc3ccon3)n2-c2ccccc2)c1 | 44 | 0.6 | 50* | 9 | 0.5 | -2
COc1ccccc1Oc1nnnn1-c1ccc(C(N)=O)cc1 | 12 | 0.9 | 26 | -6 | 0.7 | 3
CCN1CCN(S(=O)(=O)c2cc(OCC(=O)NC3CCCCC3)c(C)cc2Cl)CC1 | 56* | 0.4 | 33 | -31 | 0.7 | 10
Cc1cc2c(cc1C)CSC(c1c(O)ccc3ccccc13)SC2 | 99* | 0 | 81* | 6 | 0.2 | -1
O=C1CC(c2cccs2)Cc2nc(NCC3CCCO3)ncc21 (stereo not drawn) | 74* | 0.3 | 85* | · | 0.1 | -15
Cc1ccccc1NC(=O)C(C#N)Cc1cccnc1 (stereo not drawn) | 11 | 0.9 | 23 | 24 | 0.8 | 18
Brc1cccc(CN2CCCCCCC2)c1 | -13 | 1.1 | 77* | · | 0.2 | 3
COc1ccc(C2=Nn3c(nnc3-c3ccccc3OC)SC2)cc1OC | 53* | 0.5 | 65* | -24 | 0.4 | ·
COc1ccc(C(=O)CN2C(=O)c3ccccc3C2=O)c(OC)c1C | 72* | 0.3 | 83* | · | 0.2 | 14
CCC(C)c1ccc(NC(=S)NCc2cccs2)cc1 (stereo not drawn) | 33 | 0.7 | 58* | 2 | 0.4 | -8
CCn1c(SCC(=O)Nc2nnc(C)s2)nc2c(c1=O)SC(C)C2 (stereo not drawn) | 62* | 0.4 | -7 | -38 | 1.1 | ·
O=C(N/C(=C/c1cccnc1)C(=O)N1CCOCC1)c1ccccc1 | · | · | · | 4 | · | ·
COc1cc(C2NC(=S)NC(c3ccccc3)=C2C(C)=O)cc(Br)c1OCC(N)=O (stereo not drawn) | · | · | · | -64 | · | ·
N#CC1=C(SCC(=O)c2ccc(Cl)cc2)NC2=C(C(=O)CCC2)C1c1ccco1 (stereo not drawn) | 97* | 0 | 99* | · | 0 | ·
COc1ccc(NC(=S)NC(NC(=O)c2ccccc2Cl)C(Cl)(Cl)Cl)c([N+](=O)[O-])c1 (stereo not drawn) | 74* | 0.3 | 24 | -26 | 0.8 | -14
CN(c1nc2c(c(=O)n(C)c(=O)n2C)n1CC(=O)c1ccccc1)C1CCCCC1 | 66* | 0.3 | 46 | 28 | 0.5 | 3
SMILES | CYP2C9 inhib | CYP2C9 act | CYP2C19 inh | E-sel TNF inh | CYP2C19 act | cytoskel mod
CCCn1c(SCc2cc(=O)[nH]c3ccccc23)nc2c1c(=O)n(C)c(=O)n2C | -3 | 1 | -5 | · | 1.1 | ·
CCOc1ccc2[nH]c(=O)c(C(c3nnnn3CC3CCCO3)N3CCc4ccccc4C3)cc2c1 (stereo not drawn) | 68* | 0.3 | 50* | · | 0.5 | ·
CC(=O)Oc1ccc2c(c1)c(C(C)=O)c(C)n2C | 6 | 0.9 | 8 | -8 | 0.9 | -19
Cc1cc(S(=O)(=O)Nc2cc(C)c(O)c(C)c2)c(C)s1 | 4 | 1 | 100* | -4 | 0 | 18
O=C(c1cc(S(=O)(=O)N2CCCCC2)ccc1N1CCOCC1)N1CCN(Cc2ccccc2)CC1 | · | · | · | 5 | · | ·
Cc1n[nH]c(=O)nc1NCCc1ccccc1 | -7 | 1.1 | -1 | 17 | 1 | ·
CCOC(=O)c1oc2ccccc2c1NC(=O)c1ccc(S(=O)(=O)N2CCCC2)cc1 | -9 | 1.1 | -9 | -5 | 1.1 | 1
O=C(NCc1cccnc1)c1ccc(CS(=O)(=O)Cc2ccc(Cl)cc2)o1 | 65* | 0.3 | 100* | -6 | 0 | 9
Cc1ccc(-c2csc(Nc3ccccc3)[n+]2CCc2ccccc2)cc1 | · | · | · | -10 | · | ·
Cc1cc2oc(C(=O)NCc3ccncc3)c(C)c2cc1C | 97* | 0 | 98* | 0 | 0 | 19
CCOC(=O)c1ccc2nc(C)cc(Nc3cccc(C(=O)O)c3)c2c1 | · | · | · | 33 | · | ·
CSc1nc(C)c2c(n1)N(c1ccc(C(F)(F)F)cc1)CC2 | 9 | 0.9 | 21 | 20 | 0.8 | -21
COC(=O)c1cccc(NS(C)(=O)=O)c1C | 0 | 1 | 3 | -1 | 1 | -13
O=S(=O)(NCC1CCCO1)c1ccc(Oc2ccccc2)cc1 (stereo not drawn) | 83* | 0.2 | 95* | 8 | 0 | 2
CCOc1ccc(NC(=S)NC(=O)c2c(Br)cnn2C)c([N+](=O)[O-])c1 | · | · | · | -3 | · | ·
Cc1ccc(NC(=O)CCNS(=O)(=O)c2ccc3c(c2)oc(=O)n3C)cc1 | 4 | 1 | 4 | -11 | 1 | 37
COc1ccc(C2CC(c3ccc(OC)cc3)n3nc(N)nc3N2)cc1 (stereo not drawn) | 9 | 0.9 | 0 | -1 | 1 | ·
O[C@@H](CNC[C@H](O)c1ccccc1)c1ccccc1 | · | · | · | 7 | · | -4
O=C(Nc1ccc(Cl)cc1)OCc1ccccn1 | · | · | · | -14 | · | 3

Compound activity from PubChem BioAssay.
